# An excerpt weighted towards active compounds, which were near 3.2% of everything screened.
# Nrf2 activator – Nrf2 pathway activation. AREc32 ARE-luciferase reporter (MCF7-derived line), luminescence, 24 h. Potency, µM (highest dose often 46.1 µM), inactives show at the highest dose activation, hits mostly activators. actives 0.31% (n = 410,000). AID 624171; note: potency is the fitted concentration of half-maximal effect; % of control where 0% means no effect; nearly all actives have a fitted effect of over 65% in size
#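 For detection, Steady-Glo was added and plates sat 30 min at RT; before that, AREc32_Fluc cells grown overnight in OPTI-MEM/5% FBS had been treated with 23 nL compound for 24 hr at 37 deg C.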
# p53 reactivator – mutant p53 re-activation in reporter cells; actives 0.063% (n = 320,000); AID 504706; Potency, µM (highest dose often 92.2 µM), without a hit: top-dose activity change, positive = activation, most hits filed as activators; H1299 p53-A138V BP100-luciferase reporter, luminescence, 24 h; note: potency is the fitted concentration of half-maximal effect; % of control where 0% means no effect; nearly all actives have a fitted effect of over 45% in size
#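 H1299 (p53-null), stable ts p53-A138V + BP100-Luc; 1000 cells/well, Opti-MEM/10% FBS; cpd 4 pt, 1:5; 24 h, 37 deg C, 5% CO2; detection reagent 10 min RT; luminescence.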
# BRCA1 expr up – increases BRCA1 expression. MCF7-BRCA1-FFLuc reporter, luminescence, 48 h; response scale: scaled: vehicle 0%, 10 µM genistein 100%. Potency, µM (top dose mostly 46.1 µM), for the others: at the highest dose activation, usual class: activators. actives 1.1% (n = 380,000). AID 624202; note: potency is the fitted concentration of half-maximal effect; nearly all actives have a fitted effect of over 80% in size
#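 Reporter cells (MCF7, BRCA1 promoter-firefly luciferase) received library compounds across a concentration series for 48 h. End-point luminescence was measured and concentration-effect curves derived after normalization.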
# A549 viability – counter-screen for Nrf2 inhibitors: cytotoxicity in A549 cells. A549 ARE-Fluc cells, CellTiter-Fluor viability, 18-24 h. AID 504648. actives 0.16% (n = 390,000). Potency, µM (doses to about 46 µM), inactives show top-dose activity change, negative = cytotoxicity, hits mostly inhibitors; note: potency is the fitted concentration of half-maximal effect; % is set by controls: 0 for no effect and ±100 for the full control effect
#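 A549 ARE_Fluc cells in 5% FBS OPTI-MEM were exposed to compounds in concentration-response for 18-24 h at 37 deg C. Viability was read by CellTiter-Fluor fluorescence (Ex 405/Em 525) after 30 min, before the luciferase read.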
# Nrf2 block – Nrf2 pathway inhibition; A549 ARE-Fluc reporter, luciferase luminescence, 18-24 h; actives 2.1% (n = 360,000); Potency, µM (titrated, usually from 46 µM), without a hit: top-dose activity change, negative = inhibition, usual class: inhibitors; note: potency is the fitted concentration of half-maximal effect; % is set by controls: 0 for no effect and ±100 for the full control effect; nearly all actives have a fitted effect of over 60% in size
#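 Nrf2 function is reported as luminescence of an ARE-controlled luciferase in A549 cells. Compounds were tested at several concentrations, and a CellTiter-Fluor read on the same wells flagged cytotoxicity.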
# IL2 activator – IL-2 activation | IL-2 activation reporter assay, cell-based qHTS; stimulated with anti-CD3/CD4/CD28 beads; in transgenic mouse T cells | activation, % (series mostly up to about 46 µM) | actives 0.065% (n = 360,000) | AID 652025; in the data active = activation above about 50%; inconclusive = mostly about 30% to 49%; note: 0% is about no effect
#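 Readout is EGFP and DsRed signal by fluorescent plate cytometry after 18 h at 37 degrees C. Transgenic mouse T cells (750/well) received compound for 60 min before bead stimulation (anti-CD3, anti-CD4, anti-CD28); memory T cells served as non-tolerant control.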
# An asterisk follows results filed as active; u = inconclusive; x = no result given; ! = not confirmed by another sample; [ ] = remark or other dose. Unless noted, calls come from the whole dose curve; as a rule, active = well fitted curve in the direction sought with a large enough effect; inconclusive = small, poorly fitted or top-dose-only effect, or another doubt; inactive = no such curve, though single readings can be large; an effect the other way counts as inactive or inconclusive.
SMILES,Nrf2 activator,p53 reactivator,BRCA1 expr up,A549 viability,Nrf2 block,IL2 activator
O=C(NCCCn1ccnc1)c1cc2nc(-c3ccc(Br)cc3)cc(C(F)(F)F)n2n1,2%,-14%,-37%,u,21µM*,-2
Nc1ccc(OC(=O)Nc2ccc(O)cc2)cc1,10%,-9%,-56%,-6%,21µM*,-6
CCOc1ccc(C2CC(=O)n3nc(-c4ccc(C)cc4)nc3S2)cc1OC (configuration not stated),0%,x,7%,1%,4%,x
O=C(/C=C\c1ccco1)Nc1nc(-c2ccc3ccccc3c2)cs1,3%,-3%,-46%,14%,15µM*,0
COc1ccc2[nH]c3c(c2c1)CCN1C(=O)C(CC(=O)NCc2ccco2)C[C@H](C(=O)N2CCCCC2)[C@@]31CCc1ccccc1 (some centres not stated),-1%,-4%,-17%,-26%,23µM*,-1
CC(C)CCSc1nc2c(c(=O)n(C)c(=O)n2C)n1Cc1ccccc1Cl,1%,x,x,-7%,13%,x
CC1CCN(S(=O)(=O)c2cc(C(=O)N3CCN(c4cccc(Cl)c4)CC3)n(C)c2)CC1,3%,x,-48%,-1%,x,x
COC1=C(N)C(=O)c2nc(-c3nc(C(=O)O)c(C)c(-c4ccc(OC)c(OC)c4O)c3N)ccc2C1=O,-4%,-24%,u,2.6µM*,0.073µM*,-1
O=C(Nc1nc(-c2ccccc2)cs1)c1ccco1,14µM*,9%,7.1µM*,1%,15%,1
N#C/C(=C\c1ccc(OCc2ccc(F)cc2)cc1)C(=O)Nc1cccc(C(=O)O)c1,7%,u,11µM*,-2%,-5%,0
COc1cccc(-c2ccc(SCc3ccccn3)nn2)c1,2%,2%,5µM*,-1%,-18%,0
CCS(=O)(=O)c1ncc(Cl)c(C(=O)N2CCN(c3ccc(OC)cc3)CC2)n1,-6%,x,x,u,21µM*,x
Cc1ccc(SCc2nc(-c3ccc(C(=O)NCc4ccccc4Cl)cc3)oc2C)cc1,-1%,x,x,3%,15µM*,x
Cc1cc2nc(-c3ccc[nH]c3=O)n(Cc3ccc(F)cc3)c2cc1C,1%,1%,-12%,-2%,-2%,2
CCC(CC)c1nnc(NC(=O)COc2ccc3c(c2)OCO3)s1,3%,-3%,1%,5%,u,0
COc1cc(C(=O)Oc2cccc(Nc3ncnc4ccccc34)c2)cc(OC)c1OC,-1%,u,-73%,-17%,15µM*,-2
Cc1ccc(-c2nc(Cn3c(SCc4ccc(F)cc4)nc4cccnc43)c(C)o2)cc1,1%,x,x,-24%,u,x
Cn1nnnc1Sc1ncnc2scc(-c3cccc4ccccc34)c12,7.1µM*,u,-33%,-21%,u,-1
O=C1CCc2cc(S(=O)(=O)Nc3ccc(-c4ccccc4)cc3)ccc2N1,x,x,x,2%,12µM*,x
O=S(=O)(NCCc1ccccc1)c1ccccc1Br,x,x,x,8%,0%,x
CCOC(=O)c1c(C)oc2ncnc(N3CCN(c4ccccc4F)CC3)c12,4%,x,x,11%,x,x
CCn1c2ccccc2c2cc(CN3CCN(Cc4ccccc4Cl)CC3)ccc21,5%,x,x,-4%,5%,x
O=C(Nc1ccc(C(F)(F)F)cc1)N1CCC(N2CCCCC2)CC1,0%,x,x,-3%,13%,x
CCc1ccc(NC(=O)Cn2ccn(-c3ccc(OC)cc3)c(=O)c2=O)cc1,2%,x,x,14%,-6%,x
O=C(Cc1ccc([N+](=O)[O-])cc1)NCC1CCCO1 (configuration not stated),0%,8%,9%,4%,10%,-3
SMILES,Nrf2 activator,p53 reactivator,BRCA1 expr up,A549 viability,Nrf2 block,IL2 activator
OCCN1CCN(c2ncnc3c2c(-c2ccccc2)cn3-c2ccc(F)cc2)CC1,9%,1%,-33%,u,u,0
Cc1nc(SCc2ccccc2)n[nH]1,0%,x,52%,3%,15%,-3
N#CCC(=O)N/N=C/c1ccc(OS(=O)(=O)c2ccccc2)cc1,0%,2%,4%,-21%,-27%,1
CCCCc1ccc(NC(=O)c2cc(-c3ccc(C)c(F)c3)on2)cc1,-1%,x,x,-1%,u,x
CCC(C(=O)NC1CC1)n1nc(C)c2c(C)n(-c3ccc(C)cc3)nc2c1=O (configuration not stated),3%,0%,-2%,-8%,16µM*,-4
CCOc1ccc(Nc2oc(-c3ccc(COc4ccc(C)cc4)o3)nc2C#N)cc1,12%,x,x,-1%,7%,x
CCN(CC)c1ccc(/C=C(\C#N)c2ccccn2)cc1,-1%,x,u,u,u,-4
O=C(COc1ccccc1)N1CCc2ccccc21,5%,u,100%,1%,u,-4
COc1ccc(NC(=O)Cn2c(=O)n(CCC(=O)NCCc3ccc(OC)c(OC)c3)c(=O)c3ccccc32)cc1Cl,0%,x,14%,-4%,19%,x
CCOC(=O)c1ccc(N/C=C\C(=O)c2cccc(OC)c2)cc1,3%,u,3.5µM*,-13%,u,-1
Brc1ccc(C2=CC(c3ccco3)n3nnnc3N2)cc1 (configuration not stated),5µM*,1%,-54%,-2%,1%,-3
COC(=O)C(=Cc1ccc(-c2ccsc2C(=O)OC)o1)C(=O)OC,13µM*,u,5%,u,1%,-3
Clc1ccc(CN(CC2CCCO2)C(c2cccs2)c2nnnn2C2CCCC2)cc1 (configuration not stated),0%,0%,-47%,-26%,12µM*,-2
Cc1cc2c(s1)c1cnn(Cc3ccccc3Cl)c(=O)c1n2C,x,x,x,-5%,18%,x
Cc1nc(Nc2ccc(S(N)(=O)=O)cc2)sc1C(=O)Nc1ccccc1,3%,2%,-27%,0%,2%,-1
CC(Oc1ccc(Cl)cc1Cl)c1nc(-c2ccc(NC(=O)c3ccncc3)cc2)no1 (configuration not stated),0%,1%,-77%,-1%,10µM*,-3
COc1cc(N(C)C)c(OC)cc1/C=C/c1ccnc2ccccc12,x,x,-48%,x,x,x
CCOc1ccc(C(=O)Nc2ccc(NC(=O)c3ccco3)c(Cl)c2)cc1Cl,0%,1%,-29%,u,21µM*,0
CC(C)(C)OC(=O)NCCCC[C@H](NC(=O)c1nc[nH]c1C(=O)N[C@@H](CCCCNC(=O)OC(C)(C)C)C(=O)OC(C)(C)C)C(=O)OC(C)(C)C,0%,-3%,0%,-14%,u,-1

# Assay outcomes from PubChem BioAssay.
